Test results taken from PubChem BioAssay (EPA / NIEHS).
The source made the active and inactive calls. The calls were made as follows: active = hit-call score of the fitted dose curve at least 0.9, where 1 is the maximum; inactive = score below 0.9.

Tests used:
[1] = ATG_AP_2_CIS: Attagene CIS-FACTORIAL HepG2 Assay for human Activator Protein 2 (AP-2) (AID 2282932); details: HepG2 AP-2 cis-reporter, Attagene transcription factor profiling; actives raise or lower the signal
Method in brief: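 HepG2 cells were transiently transfected with multiple cis-promoter reporter transcription units and dosed for 24 h. Reporter mRNA was measured by RT-PCR with capillary electrophoresis fluorescence; bidirectional fits relative to DMSO baseline.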

[2] = ATG_BRE_CIS: Attagene CIS-FACTORIAL HepG2 Assay for human Bone Morphogenetic Protein (BMP) Response Element (BRE) (AID 2282933); details: HepG2 BMP response element reporter, Attagene transcription factor profiling; actives raise or lower the signal
Method in brief: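 Endogenous transcription factor activity read in transiently transfected HepG2 cells after 24 h chemical exposure. Bidirectional curve fitting against DMSO; readout is reporter transcript level by RT-PCR with capillary electrophoresis of labelled products.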

[3] = target: Transcription factor E2F1 (Homo sapiens) (UniProt Q01094); assay: ATG_E2F_CIS: Attagene CIS-FACTORIAL HepG2 Assay for human E2F Transcription Factor 1 (AID 2282935); details: HepG2 Attagene cis-reporter, E2F reporter RNA transcripts; actives raise or lower the signal
Method in brief: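 HepG2 cells transiently transfected with multiplexed cis-element reporter units, dosed for 24 h. Reporter mRNA measured by RT-PCR, 6-FAM primer-extension labeling, HpaI digestion and capillary electrophoresis; bidirectional fit versus DMSO baseline.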

[4] = ATG_E_Box_CIS: Attagene CIS-FACTORIAL HepG2 Assay for human Enhancer Box (E-box) (AID 2282936); details: HepG2 E-box cis-reporter transcription, actives raise or lower the signal
Method in brief: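 HepG2 cells transiently transfected with multiplexed cis-element reporter units sensing endogenous transcription factor activity; 24 h compound exposure. Reporter mRNA measured by RT-PCR, 6-FAM primer extension, HpaI digestion and capillary electrophoresis; bidirectional fit versus DMSO.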

[5] = ATG_M_61_CIS: Attagene CIS-FACTORIAL HepG2 Assay for M61 Transcription Factor (Internal Marker) (AID 2282937); details: HepG2 Attagene CIS-FACTORIAL M61 internal marker reporter; actives raise or lower the signal
Method in brief: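 Cells were transfected with reporter units under cis-regulatory promoters, treated with chemicals for 24 h, then lysed for RNA. Reporter transcripts were quantified by RT-PCR and capillary electrophoresis, and activity was fitted bidirectionally against DMSO.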

[6] = ATG_EGR_CIS: Attagene CIS-FACTORIAL HepG2 Assay for human Early Growth Response 1 (EGR1) (AID 2282938); details: HepG2 Attagene CIS-FACTORIAL EGR reporter mRNA; actives raise or lower the signal
Method in brief: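 Endogenous TF activity in HepG2 liver cells was gauged through cis-promoter reporter constructs transiently transfected. After 24 h dosing, reporter mRNA was quantified by RT-PCR and capillary electrophoresis, and curves fitted in both directions versus DMSO.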

[7] = ATG_M_19_CIS: Attagene CIS-FACTORIAL HepG2 Assay for M19 Transcription Factor (Internal Marker) (AID 2282939); details: HepG2 Attagene CIS-FACTORIAL M19 internal marker reporter; actives raise or lower the signal
Method in brief: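 Internal marker readout, fitted in both directions against DMSO, from HepG2 cells carrying transfected cis-element reporter constructs; RT-PCR and capillary electrophoresis of reporter mRNA after 24 h exposure.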

[8] = ATG_ERE_CIS: Attagene CIS-FACTORIAL HepG2 Assay for Estrogen Response Element (ERE) (AID 2282940); details: HepG2 ERE cis-reporter, Attagene RNA transcript; actives raise or lower the signal
Method in brief: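 After 24 h compound treatment, RNA from transfected HepG2 cells was reverse-transcribed, reporter cDNA PCR-amplified, FAM-labelled, HpaI-cut and resolved by capillary electrophoresis. ERE-driven cis reporter transcripts reflect endogenous factors; gain or loss scored against DMSO.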

[9] = ATG_Ets_CIS: Attagene CIS-FACTORIAL HepG2 Assay for human Erythroblast Transformation Specific (ETS) (AID 2282941); details: HepG2 ETS cis-reporter transcription, actives raise or lower the signal
Method in brief: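 Steps: transfect HepG2 with multiple reporter units; treat compound 24 h; isolate RNA, DNase-treat, reverse-transcribe; PCR-amplify, label with 6-FAM, digest with HpaI; separate by capillary electrophoresis. Activity fitted both directions versus DMSO.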

[10] = target: Hepatocyte nuclear factor 3-beta (Homo sapiens) (UniProt Q9Y261); assay: ATG_FoxA2_CIS: Attagene CIS-FACTORIAL HepG2 Assay for human Forkhead box A2 (FOXA2) (AID 2282942); details: HepG2 cis-reporter transcription factor activity, 24 h; actives raise or lower the signal
Method in brief: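 Endogenous transcription factor activity was read in HepG2 cells carrying transiently transfected cis-promoter reporter units. After 24 h dosing, reporter mRNA was quantified by RT-PCR and capillary electrophoresis, and values fitted bidirectionally versus DMSO.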

[11] = ATG_FoxO_CIS: Attagene CIS-FACTORIAL HepG2 Assay for human Forkhead box O (FoxO) (AID 2282943); details: HepG2 Attagene cis-reporter, FoxO element, mRNA; actives raise or lower the signal
Method in brief: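 HepG2 cells transiently transfected with cis-promoter-driven multiple reporter transcription units; 24 h after chemical dosing, reporter mRNA quantified by RT-PCR, fluorescent primer extension, HpaI digestion and capillary electrophoresis. Bidirectional fitting versus DMSO baseline.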

[12] = ATG_GATA_CIS: Attagene CIS-FACTORIAL HepG2 Assay for human GATA Binding Protein (AID 2282944); details: HepG2 GATA cis-element reporter, Attagene multiplex mRNA; actives raise or lower the signal
Method in brief: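 Reporter transcripts from a GATA cis-regulated unit, among multiplexed reporters in transfected HepG2 cells, were measured by RT-PCR with capillary electrophoresis after 24 h dosing. Induction or loss scored relative to DMSO.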

[13] = ATG_GLI_CIS: Attagene CIS-FACTORIAL HepG2 Assay for human Zinc Finger Protein GLI1 (AID 2282945); details: HepG2, Attagene cis-factorial reporter mRNA, GLI element; actives raise or lower the signal
Method in brief: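 HepG2 cells transiently transfected with cis-promoter multiplexed reporter units report endogenous transcription factor activity. After 24 h chemical exposure, reporter mRNA was quantified by RT-PCR, 6-FAM labelling, HpaI digestion and capillary electrophoresis, with bidirectional fitting against DMSO.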

[14] = target: Bile acid receptor (Homo sapiens) (UniProt Q96RI1); assay: ATG_IR1_CIS: Attagene CIS-FACTORIAL HepG2 Assay for human Nuclear Receptor Subfamily 1 Group H Member 4 (NR1H4), IR1 submotif (AID 2282946); details: IR1 reporter transcription, actives raise or lower the signal
Method in brief: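 Transient MRTU transfection, HepG2; 24 h dosing; RNA → RT-PCR → 6-FAM primer extension → HpaI digest → capillary electrophoresis fluorescence. Gain/loss of signal fitted relative to DMSO.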

[15] = ATG_GRE_CIS: Attagene CIS-FACTORIAL HepG2 Assay for human Glucocorticoid Response Elements (GRE) (AID 2282947); details: HepG2 GRE cis-reporter, Attagene multiplex mRNA; actives raise or lower the signal
Method in brief: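 HepG2 cells transiently transfected with multiple cis-promoter reporter units measure endogenous TF activity; 24 h compound exposure. Reporter mRNA quantified by RT-PCR, FAM labelling, HpaI digestion and capillary electrophoresis; bidirectional fit vs DMSO baseline.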

[16] = ATG_ISRE_CIS: Attagene CIS-FACTORIAL HepG2 Assay for human Interferon Regulatory Factor 1 (IRF1) binding to an Interferon-Stimulated Response Element (ISRE) (AID 2282948); details: HepG2 ISRE cis-reporter (Attagene), mRNA transcription readout; actives raise or lower the signal
Method in brief: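 Transfected HepG2 (multiple reporter transcription units, cis elements) dosed 24 h. RNA → oligo(dT) RT → PCR → 6-FAM primer extension → HpaI → CE. DMSO = negative control/baseline.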

[17] = ATG_M_32_CIS: Attagene CIS-FACTORIAL HepG2 Assay for M32 Transcription Factor (Internal Marker) (AID 2282949); details: HepG2 Attagene cis-factorial M32 reporter, mRNA; actives raise or lower the signal;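 also: background control marker of the multiplexed CIS panel rather than a real target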
Method in brief: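 Internal background marker read-out: RT-PCR/capillary electrophoresis fluorescence of reporter transcripts from transiently transfected HepG2 cells after 24 h chemical exposure. Activity fitted bidirectionally relative to DMSO negative control.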

[18] = ATG_M_06_CIS: Attagene CIS-FACTORIAL HepG2 Assay for M06 Transcription Factor (Internal Marker) (AID 2282950); details: HepG2 Attagene CIS-FACTORIAL M06 internal marker reporter; actives raise or lower the signal
Method in brief: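 Serves as a background control readout. Transfected HepG2 exposed to compounds for 24 h, then reporter transcripts quantified by fluorescent RT-PCR and capillary electrophoresis. Both directions fitted against DMSO baseline.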

[19] = target: Retinoic acid receptor alpha (Homo sapiens) (UniProt P10276); assay: ATG_DR5_RAR_CIS: Attagene CIS-FACTORIAL HepG2 Assay for human Retinoic Acid Receptor Alpha (RARE), DR5 submotif (AID 2282934); details: HepG2 Attagene cis-factorial RARE DR5 reporter, mRNA; actives raise or lower the signal
Method in brief: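 HepG2 cells transiently transfected with multiplexed reporter units under cis (DR5 RARE) promoters, so endogenous transcription factor activity is measured. After 24 h compound exposure, reporter mRNA is quantified by RT-PCR with fluorescent labelling and capillary electrophoresis; bidirectional fitting versus DMSO.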

Chain of Retinoic acid receptor alpha (Homo sapiens) (P10276 whole entry, looked up): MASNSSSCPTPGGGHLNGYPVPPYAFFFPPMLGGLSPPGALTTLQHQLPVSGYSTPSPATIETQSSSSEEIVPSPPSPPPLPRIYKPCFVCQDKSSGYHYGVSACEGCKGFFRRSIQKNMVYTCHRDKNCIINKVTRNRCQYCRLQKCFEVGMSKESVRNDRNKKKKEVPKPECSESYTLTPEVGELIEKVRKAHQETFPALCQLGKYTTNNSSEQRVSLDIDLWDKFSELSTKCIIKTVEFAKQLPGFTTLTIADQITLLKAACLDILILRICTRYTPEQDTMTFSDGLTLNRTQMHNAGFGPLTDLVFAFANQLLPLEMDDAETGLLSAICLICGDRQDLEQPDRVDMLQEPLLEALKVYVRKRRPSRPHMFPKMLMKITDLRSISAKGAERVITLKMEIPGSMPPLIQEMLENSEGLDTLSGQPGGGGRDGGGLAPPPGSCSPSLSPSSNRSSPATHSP
Chain of Bile acid receptor (Homo sapiens) (Q96RI1 whole entry, looked up): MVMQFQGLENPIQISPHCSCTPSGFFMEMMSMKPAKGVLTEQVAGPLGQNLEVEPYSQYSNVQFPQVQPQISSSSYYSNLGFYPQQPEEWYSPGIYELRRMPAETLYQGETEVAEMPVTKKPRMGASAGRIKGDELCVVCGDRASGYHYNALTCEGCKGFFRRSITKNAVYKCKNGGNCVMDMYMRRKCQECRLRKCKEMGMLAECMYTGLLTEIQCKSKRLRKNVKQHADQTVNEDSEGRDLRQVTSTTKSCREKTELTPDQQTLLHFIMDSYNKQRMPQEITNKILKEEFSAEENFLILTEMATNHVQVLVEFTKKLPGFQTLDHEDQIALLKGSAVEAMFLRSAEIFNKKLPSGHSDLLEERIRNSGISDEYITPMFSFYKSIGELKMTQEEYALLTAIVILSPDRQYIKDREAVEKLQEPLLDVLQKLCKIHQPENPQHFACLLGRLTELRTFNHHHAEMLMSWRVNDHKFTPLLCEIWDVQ
Chain of Hepatocyte nuclear factor 3-beta (Homo sapiens) (Q9Y261 whole entry, looked up): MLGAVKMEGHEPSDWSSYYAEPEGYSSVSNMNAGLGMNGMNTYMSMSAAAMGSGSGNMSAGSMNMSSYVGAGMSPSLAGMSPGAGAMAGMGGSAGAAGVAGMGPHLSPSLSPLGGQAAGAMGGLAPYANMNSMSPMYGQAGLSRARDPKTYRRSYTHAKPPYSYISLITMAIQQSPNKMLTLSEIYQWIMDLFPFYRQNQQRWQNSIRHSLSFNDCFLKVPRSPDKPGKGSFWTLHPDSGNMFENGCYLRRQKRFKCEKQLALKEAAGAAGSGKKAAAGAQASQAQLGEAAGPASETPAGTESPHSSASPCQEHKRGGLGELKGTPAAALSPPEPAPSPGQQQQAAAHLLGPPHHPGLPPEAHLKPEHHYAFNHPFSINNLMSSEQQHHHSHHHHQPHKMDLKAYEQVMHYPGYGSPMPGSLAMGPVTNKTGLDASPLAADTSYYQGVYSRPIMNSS
Chain of Transcription factor E2F1 (Homo sapiens) (Q01094 whole entry, looked up): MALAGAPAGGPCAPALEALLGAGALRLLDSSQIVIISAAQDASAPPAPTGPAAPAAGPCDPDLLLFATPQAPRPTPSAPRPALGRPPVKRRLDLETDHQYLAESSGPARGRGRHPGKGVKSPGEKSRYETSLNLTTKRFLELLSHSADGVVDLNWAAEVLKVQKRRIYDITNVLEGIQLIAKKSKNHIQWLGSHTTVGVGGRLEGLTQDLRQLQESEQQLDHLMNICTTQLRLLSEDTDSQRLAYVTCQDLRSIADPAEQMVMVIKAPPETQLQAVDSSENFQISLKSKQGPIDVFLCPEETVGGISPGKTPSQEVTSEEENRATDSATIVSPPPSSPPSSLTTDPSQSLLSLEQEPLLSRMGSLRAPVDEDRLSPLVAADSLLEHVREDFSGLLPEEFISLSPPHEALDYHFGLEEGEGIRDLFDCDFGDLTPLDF

SMILES: ClCc1cccnc1
- outcome [1]: inactive
- outcome [2]: inactive
- outcome [3]: inactive
- outcome [4]: inactive
- outcome [5]: inactive
- AC50 [6]: 58.6 µM (active)
- outcome [7]: inactive
- outcome [8]: inactive
- AC50 [9]: 81.3 µM (active)
- outcome [10]: inactive
- outcome [11]: inactive
- outcome [12]: inactive
- outcome [13]: inactive
- outcome [14]: inactive
- AC50 [15]: 72.5 µM (active)
- outcome [16]: inactive
- outcome [17]: inactive
- outcome [18]: inactive

SMILES: O=C/C=C/c1ccccc1
- outcome [2]: inactive
- outcome [19]: inactive
- outcome [3]: inactive
- outcome [4]: inactive
- outcome [5]: inactive
- outcome [6]: inactive
- outcome [7]: inactive
- AC50 [8]: 35 µM (active)
- outcome [9]: inactive
- outcome [10]: inactive
- outcome [11]: inactive
- outcome [12]: inactive
- outcome [13]: inactive
- outcome [15]: inactive
- outcome [16]: inactive
- outcome [17]: inactive
- outcome [18]: inactive

SMILES: CCCCCCCCc1ccc(O)cc1
- outcome [1]: inactive
- outcome [2]: inactive
- outcome [19]: inactive
- outcome [3]: inactive
- outcome [4]: inactive
- outcome [5]: inactive
- outcome [6]: inactive
- outcome [7]: inactive
- outcome [9]: inactive
- outcome [10]: inactive
- outcome [11]: inactive
- outcome [12]: inactive
- outcome [13]: inactive
- outcome [15]: inactive
- outcome [16]: inactive
- outcome [17]: inactive
- outcome [18]: inactive

SMILES: CCC(=O)c1ccccc1
- outcome [1]: inactive
- outcome [2]: inactive
- outcome [3]: inactive
- outcome [4]: inactive
- outcome [5]: inactive
- outcome [6]: inactive
- outcome [7]: inactive
- outcome [8]: inactive
- outcome [9]: inactive
- outcome [10]: inactive
- outcome [11]: inactive
- outcome [12]: inactive
- outcome [13]: inactive
- outcome [14]: inactive
- outcome [16]: inactive
- outcome [17]: inactive
- outcome [18]: inactive

SMILES: Cc1cc(=O)[nH]o1
- outcome [1]: inactive
- outcome [2]: inactive
- outcome [3]: inactive
- outcome [4]: inactive
- outcome [5]: inactive
- outcome [6]: inactive
- outcome [7]: inactive
- outcome [8]: inactive
- outcome [9]: inactive
- outcome [10]: inactive
- outcome [11]: inactive
- outcome [12]: inactive
- outcome [13]: inactive
- outcome [15]: inactive
- outcome [16]: inactive
- outcome [17]: inactive
- outcome [18]: inactive

SMILES: O=[N+]([O-])c1ccc(O)c([N+](=O)[O-])c1
- outcome [1]: inactive
- outcome [2]: inactive
- outcome [19]: inactive
- outcome [3]: inactive
- outcome [4]: inactive
- outcome [5]: inactive
- outcome [6]: inactive
- outcome [8]: inactive
- outcome [9]: inactive
- outcome [10]: inactive
- outcome [11]: inactive
- outcome [12]: inactive
- outcome [13]: inactive
- outcome [16]: inactive
- outcome [17]: inactive
- outcome [18]: inactive

SMILES: COC(=O)c1sccc1S(=O)(=O)NC(=O)Nc1nc(C)nc(OC)n1
- outcome [1]: inactive
- outcome [2]: inactive
- outcome [19]: inactive
- outcome [3]: inactive
- outcome [4]: inactive
- outcome [5]: inactive
- outcome [6]: inactive
- outcome [7]: inactive
- AC50 [8]: 47.4 µM (active)
- outcome [9]: inactive
- outcome [10]: inactive
- outcome [11]: inactive
- outcome [12]: inactive
- outcome [13]: inactive
- outcome [15]: inactive
- outcome [16]: inactive
- outcome [17]: inactive
- outcome [18]: inactive

SMILES: O=C1CCCN1
- outcome [1]: inactive
- outcome [2]: inactive
- outcome [3]: inactive
- outcome [4]: inactive
- outcome [5]: inactive
- outcome [6]: inactive
- outcome [8]: inactive
- outcome [9]: inactive
- outcome [10]: inactive
- outcome [11]: inactive
- outcome [12]: inactive
- outcome [13]: inactive
- outcome [14]: inactive
- outcome [15]: inactive
- outcome [16]: inactive
- outcome [17]: inactive
- outcome [18]: inactive
